Test results reported in PubChem BioAssay.

Experiment: probe aNOTCH3 binding on compound microarray – biochemical, small-molecule microarray, 635/667 nm fluorescence, primary screen (AID 1120);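 further: probe is a biotin-tagged antibody raised against NOTCH3 rather than NOTCH3 protein; score merges spot fluorescence near 667 nm with spot signal to noise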
Settings: higher = more signal

Going from `C=C(COC)/C(=C/C[C@H](OC(C)=O)c1ccc(CO)o1)c1cc(C(=O)OC)ccc1OC` to `COc1ccc(CCNC(=O)[C@@]2(Sc3ccc(C)cc3)CC(=O)N(C(C)C)[C@@H]2c2ccc(CO)cc2I)cc1`, the composite z-score rises from -0.103 to -0.0647.

Compared with `O=C(NCCN1CCOCC1)C1N=C(c2ccc(OCCCO)cc2)N(c2ccccc2)O1` (stereo not given), `O=C(N1CCCCC1)[C@]1(Cc2ccccc2)N=C(c2ccc(OCCCO)cc2)O[C@@H]1c1ccccc1` is higher in composite z-score: 0.0261 for the first, 0.096 for the second.

First: COCCOC(=O)N1C(=O)[C@@]2(c3cc(C#CCCO)ccc31)[C@H](C(=O)N1CCCCCCC1)[C@H]1C(=O)O[C@H](c3ccccc3)[C@H](c3ccccc3)N1[C@@H]2c1ccc(OCCO)cc1
Second: COCCOC(=O)N1C(=O)[C@@]2(c3cc(C#CC4(O)CCCCCC4)ccc31)[C@H](c1ccc(OCCO)cc1)N1[C@H](c3ccccc3)[C@H](c3ccccc3)OC(=O)[C@H]1[C@@H]2C(=O)N1CCN(c2ncccn2)CC1
The composite z-score of the first is higher: 1.33 for the first, 0.0026 for the second.

Going from `COc1cc(Br)cc(C(O)C2C=CC3C(=O)N(C)C(=O)C3N2N2CCCCC2)c1OC` (stereo not given) to `C=C(C)[C@@H]1CC=C(C(O)C2C=CC3C(=O)N(C)C(=O)C3N2Nc2ccccc2)CC1` (stereo not given in full), the composite z-score rises from -0.165 to 0.15.

Going from `CC(C)c1ccc(NN2C(C(O)c3ccc(B(O)O)cc3)C=CC3C(=O)N(c4ccccc4)C(=O)C32)cc1` (stereo not given) to `CC(C)C(O)C1C=CC2C(=O)N(c3ccccc3)C(=O)C2N1Nc1ccc([N+](=O)[O-])cc1` (stereo not given), the composite z-score rises from 0.216 to 1.2.

First: C=CCNC(=O)[C@@H]1[C@H]2C(=O)O[C@H](c3ccccc3)[C@H](c3ccccc3)N2[C@H](c2ccccc2OCCO)[C@@]12C(=O)N(C(=O)OCCOC)c1ccccc12
Second: COCCOC(=O)N1C(=O)[C@@]2(c3cc(C#CCNC(N)=O)ccc31)[C@H](C(=O)Nc1nc3ccccc3s1)[C@H]1C(=O)O[C@H](c3ccccc3)[C@H](c3ccccc3)N1[C@@H]2c1ccc(OCCO)cc1
The composite z-score of the first is higher: 0.492 for the first, 0.0952 for the second.

First: COC(=O)[C@@]1(Cc2ccc(OC)cc2)[C@@H]2C(=CC(=O)[C@H]2CC(=O)C(=O)N2CCCC2)CN1C(=O)c1ccccc1
Second: COC(=O)[C@@]1(Cc2ccc(F)cc2)[C@H]2c3cc(C(=O)N4CCCC4)n(Cc4ccc(S(C)(=O)=O)cc4)c3C[C@H]2CN1C(=O)c1ccccc1
The composite z-score of the first is lower: 0.132 for the first, 0.827 for the second.

Compared with `COC(=O)[C@@]1(Cc2ccc(OC)cc2)[C@H]2c3cc(C(=O)N(C)C)n(Cc4ccc(S(C)(=O)=O)cc4)c3C[C@H]2CN1C(=O)c1ccccc1`, `COc1ccc([Si](C)(C)[C@H]2[C@H](CCO)O[C@@]3(C(=O)N(Cc4ccc(N(C=O)c5ccccc5)cc4)c4ccccc43)[C@@H]2C)cc1` is lower in composite z-score: 0.697 for the first, -0.127 for the second.

Going from `COc1ccc(C#Cc2ccc3c(c2)[C@]2(C(=O)N3)[C@H](C(=O)Nc3nc4ccccc4s3)[C@H]3C(=O)O[C@H](c4ccccc4)[C@H](c4ccccc4)N3[C@@H]2c2ccc(O)cc2)cc1` to `COc1ccc(C#Cc2ccc3c(c2)[C@]2(C(=O)N3)[C@H](c3ccccc3OCCO)N3[C@H](c4ccccc4)[C@H](c4ccccc4)OC(=O)[C@H]3[C@@H]2C(=O)Nc2nc3ccccc3s2)cc1`, the composite z-score falls from 1.29 to 1.12.

Going from `OCCCC1=CC(c2cccs2)N(Cc2cc3c(cc2Br)OCO3)CC1` (stereo not given) to `CCN(CC)c1ccc(N2CC=CC34O[C@@H]5C=CCCOC(=O)C5[C@H]3C(=O)N(CCCCCCO)[C@@H]4C2=O)cc1` (stereo not given in full), the composite z-score falls from -0.0044 to -0.276.

First: CCCCCN1CC=CC23O[C@@H]4/C=C\CCC(C)OC(=O)C4[C@H]2C(=O)N(C(C)CO)[C@@H]3C1=O (stereo not given in full)
Second: CC(C)=CCCC(C)=CC(O)C1C=CC2C(=O)N(C)C(=O)C2N1Nc1ccccc1 (stereo not given)
The composite z-score of the first is lower: -0.127 for the first, 0.286 for the second.

Going from `CC(C)OC(=O)C=C1C[C@@H](c2ccccn2)O[C@@H](c2ccccn2)O1` to `CC(C)NC(=O)[C@@H]1c2ccccc2C(=O)N(C2Cc3ccccc3C2)[C@H]1c1ccc(CO)cc1`, the composite z-score falls from 0.0942 to -0.145.

Going from `C=CCOC(=O)[C@H]1[C@@H]2C(=O)O[C@@H](c3ccccc3)[C@@H](c3ccccc3)N2[C@@H](c2ccc(OCCOC(=O)[C@@H]3C[C@@H]4C(=O)N[C@@H](CCCCNC(C)=O)C(=O)N4[C@@H]3c3ccc(O)cc3)cc2)[C@]12C(=O)Nc1ccccc12` to `C=CCOC(=O)[C@H]1[C@@H]2C(=O)O[C@@H](c3ccccc3)[C@@H](c3ccccc3)N2[C@@H](c2ccc(OCCOC(=O)[C@H]3C[C@H]4C(=O)N[C@@H](CCCCNC(C)=O)C(=O)N4[C@H]3c3ccc(O)cc3)cc2)[C@]12C(=O)Nc1ccc(I)cc12`, the composite z-score falls from 0.173 to 0.0876.

Going from `Cc1nc2cc(Br)ccc2c(=O)o1` to `C=C[C@@H](COC(=O)OC(C)(C)C)N(Cc1ccc(OC)cc1)S(=O)(=O)c1ccc(Br)cc1`, the composite z-score rises from -0.013 to 0.185.

Compared with `COCCOC(=O)N1C(=O)[C@@]2(c3cc(C#Cc4ccc(OC)cc4)ccc31)[C@H](c1ccc(OCCO)cc1)N1[C@H](c3ccccc3)[C@H](c3ccccc3)OC(=O)[C@H]1[C@@H]2C(=O)N1CCN(c2ncccn2)CC1`, `COC(=O)C(CC#Cc1ccc2c(c1)[C@]1(C(=O)N2)[C@H](c2ccc(OCCO)cc2)N2[C@H](c3ccccc3)[C@H](c3ccccc3)OC(=O)[C@H]2[C@@H]1C(=O)Nc1nc2ccccc2s1)C(=O)OC` is higher in composite z-score: -0.0311 for the first, 0.0038 for the second.

Going from `CCCC[C@@H]1C[C@H]1[C@@H](NC(=O)C(C)(C)C)c1ccc(C(F)(F)F)cc1` to `COC(=O)[C@@]1(CCS(=O)(=O)c2ccccc2)N=C(c2ccc(OCCCO)cc2)O[C@H]1c1ccccc1CN=[N+]=[N-]`, the composite z-score rises from -0.222 to 0.0807.

Going from `O=C1c2ccccc2[C@](Cc2ccccc2I)(C(=O)NCCN2CCOCC2)[C@H](c2ccc(CO)cc2)N1C1CCCCC1` to `[N-]=[N+]=NCc1ccccc1C[C@]1(C(=O)N2CCCCC2)N=C(c2ccc(OCCCO)cc2)O[C@H]1c1ccccc1N=[N+]=[N-]`, the composite z-score falls from 0.323 to 0.194.

Work on `CCOC(=O)C[C@H]1[C@H](OC(=O)c2ccc(C(=O)c3ccccc3)cc2)[C@@H](NC(=O)CC(C)C)c2cc(OCCCO)ccc2N1C(=O)c1ccc2ccccc2n1` yielded a composite z-score of 0.206.
